The nature of assay [1]: Cell Viability - BJ (AID 421; calls by dose curve;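 note: potency is the fitted concentration of half-maximal effect; cells exposed to compound for 40 hours at 37 °C before readout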). The note with it: BJ fibroblast viability, qHTS. The method, boiled down: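 Cytotoxicity in human BJ foreskin fibroblasts is scored as loss of cellular ATP after a 40-hour exposure, measured by luciferase luminescence. Controls are DMSO and 100 uM tamoxifen.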
Background: In qHTS, concentration-response curves come from the screen itself.

The nature of assay [2]: Cell Viability - Jurkat (AID 426;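 active = dose-dependent loss of cell ATP signal giving a full or clear fitted curve, ranked by lower potency value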;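 note: potency is the fitted concentration of half-maximal effect; cells exposed to compound for 40 hours at 37 °C before ATP read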). As to conditions: qHTS. An outline of the steps: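 Cytotoxicity was scored as loss of cellular ATP, measured by luciferase-based luminescence, in Jurkat clone E6-1 cells after 40 h compound treatment; tamoxifen and doxorubicin served as positive controls.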
The nature of assay [3]: Cell Viability - Hek293 (AID 427;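 active = compounds whose dose-response curve shows a full or clear partial loss of cell viability, called from curve shape rather than a numeric limit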;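 note: potency is the fitted concentration of half-maximal effect; cells exposed to compound for 40 hours at 37 °C before reading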). The note with it: qHTS. The method, boiled down:
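qHTS, human embryonic kidney (adenovirus-transformed) cells; 40 hr cpd, 37 °C; CellTiter-Glo ATP luminescence. Norm: DMSO = 0, 100 uM tamoxifen = 100% inhibition. Hill-fit AC50.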

Assay [4] can be described thus: Cell Viability - HepG2 (AID 433; calls by dose curve; note: potency is the fitted concentration of half-maximal effect). As to conditions: qHTS. An outline of the steps: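 Cytotoxicity is scored as loss of intracellular ATP in HepG2 cells exposed to compounds for 40 h. Concentration-response curves, normalized to DMSO and 100 uM tamoxifen, give AC50 values.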
Assay [5] can be described thus: Cell Viability - MRC5 (AID 434; calls by dose curve;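 note: potency is the fitted concentration of half-maximal effect; cells exposed to compound for 40 hours at 37 °C; potency reflects cytotoxicity seen as loss of intracellular ATP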). As to conditions: MRC5 lung fibroblast viability, qHTS. An outline of the steps: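 Decrease in intracellular ATP, quantified by luciferase light output, reflects compound toxicity toward MRC5 cells exposed for 40 hr in complete culture medium. Concentration-response curves, scaled between DMSO and 100 uM tamoxifen, gave AC50 values.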

Assay [6] is described as follows: Cell Viability - SK-N-SH (AID 435; calls by dose curve;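 note: potency is the fitted concentration of half-maximal effect; compound exposure lasted 40 h at 37 °C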). The note with it: SK-N-SH neuroblastoma cell viability qHTS. An outline of the steps: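 Cells seeded at 1500 per well and incubated 5 hr at 37 °C. Compound added, then 40 hr at 37 °C. CellTiter-Glo added, 20 min at room temperature, luminescence read.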
For assay [7], the target named is Mitogen-activated protein kinase 10 (Mus musculus) (UniProt Q61831). Briefly: JNK3 AlphaScreen Assay (AID 530; active = well fitted curve in either direction with a large enough effect, not every such curve was filed as active;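 note: kinase came from lysate of stimulated human HepG2 cells; signal reports phosphorylation of biotinylated GST-cJun 1-79 at Ser73 with 10 µM ATP; % is set by controls: 0 for no effect and ±100 for the full control effect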). The note with it: JNK3 lysate, c-Jun phosphorylation; series mostly up to 57.1 µM. The method, boiled down:
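Biotinylated GST-cJun(1-79) served as substrate for JNK3 in HepG2 lysates stimulated with IL-1beta and TNF-alpha. ATP was 10 uM final, pH 7.6. Ser73 phosphorylation was quantified by AlphaScreen (680 nm excitation).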

Assay [8] can be described thus: Cell Viability - NIH 3T3 (AID 541).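 Note: plate controls were DMSO alone for no effect and tamoxifen positive control for full effect; nearly all actives have a fitted effect of over 25% in size.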 As to conditions: NIH 3T3 cell viability, qHTS; activity change, negative = cytotoxicity: at 92.2 µM (top of the series). An outline of the steps: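 In this cytotoxicity screen, acute toxicity is scored as an ATP drop measured by CellTiter-Glo in NIH 3T3 fibroblasts following a 40 hr, 37 °C incubation with compound.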
Assay [9] can be described thus: Cell Viability - H-4-II-E (AID 543). Note: % is set by controls: 0 for no effect and ±100 for the full control effect; nearly all actives have a fitted effect of over 35% in size. As to conditions: H-4-II-E rat hepatoma viability; series mostly up to 92.2 µM. An outline of the steps:
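AC50 from Hill-modelled qHTS concentration-response curves. H-4-II-E rat hepatoma cells in complete medium, 40 hr exposure at 37 °C, viability by CellTiter-Glo ATP luminescence.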

The nature of assay [10]: Cell Viability - Mesenchymal (AID 546).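 Note: cells exposed to compound for 40 hours before reading.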 As to conditions: mesenchymal cells viability, qHTS; activity change, negative = cytotoxicity: at 91.7 µM (top of the series). The method, boiled down:
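In this qHTS cytotoxicity format, glomerulus-derived human mesenchymal kidney cells received compound for 40 hr, then luciferase-based ATP quantitation. Concentration-response data were fitted with the Hill equation.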

A short description of assay [11]: Cellular Toxicity (caspase-3) HepG2 (AID 654).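 Note: cells exposed to compound for 16 hours before reading.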 The note with it: HepG2 caspase-3 activation, luminescence, 0% = DMSO only, 100% = tamoxifen; series mostly up to 92.2 µM. An outline of the steps: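 Concentration-response AC50 values reflect caspase-3/7 induction in HepG2 cells after 16 hours of compound exposure, quantified by luminescence from liberated aminoluciferin and referenced to 100 uM tamoxifen as full stimulation.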

Assay [12] in a line: Cellular Toxicity (caspase-3) HUV-EC-C (AID 656). The note with it: HUV-EC-C cells, caspase-3 activation (apoptosis), vehicle = 0, 100 µM tamoxifen = 100%; series mostly up to 92.2 µM. An outline of the steps: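 Read-out: luminescence proportional to caspase 3/7 activity, measured 20 min after adding Caspase-Glo 3/7 reagent. Cells (HUV-EC-C) had received compound for 16 hr at 37°C. Increases relative to DMSO and 100 uM tamoxifen gave concentration-response AC50 values.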

The nature of assay [13]: Cellular Toxicity (caspase-3) BJ (AID 658). As to conditions: BJ fibroblasts, luminescence, normalized: DMSO 0%, staurosporine 100%; series mostly up to 91.7 µM. The method, boiled down:
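Plated BJ cells (1000/well) rested 5 hr, received compound for 16 hr at 37 °C, then Caspase-Glo 3/7 reagent for 1 hr at room temperature before luminescence reading.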

A short description of assay [14]: Cellular Toxicity (caspase-3) MRC-5 (AID 659). The note with it: MRC-5 cells, luminescence, normalized: DMSO 0%, 10 µM staurosporine 100%; series mostly up to 91.7 µM. An outline of the steps: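 Apoptosis readout in MRC-5 cells: luciferase light generated after caspase 3/7 cleaves a peptide-aminoluciferin substrate, measured post 16 hr compound incubation at 37 °C.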

The nature of assay [15]: Cellular Toxicity (caspase-3) Mesangial (AID 660).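 Note: cells exposed to compound for 16 h before the caspase read.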 The note with it: mesangial cells, normalized: DMSO 0%, 100 µM tamoxifen 100%; series mostly up to 91.7 µM. The method, boiled down: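 AC50 values come from Hill-equation fits of caspase 3/7 activation, measured as Caspase-Glo luminescence in human glomerular mesangial cells exposed to compound for 16 h at 37 °C; 100% set by 100 uM tamoxifen.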

The nature of assay [16]: Cellular Toxicity (caspase-3) Hek293 (AID 664).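 Note: cells exposed to compound for 16 h at 37 °C before readout.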 The note with it: HEK293 caspase-3 activation, DMSO = 0%, 100 µM tamoxifen = 100%; series mostly up to 92.2 µM. The method, boiled down: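 Apoptosis readout: Caspase-Glo 3/7 signal in human HEK293 cells following 16-hour compound incubation. Responses scaled between DMSO baseline and 100 uM tamoxifen.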
Assay [17] can be described thus: Cellular Toxicity (caspase-3) Renal Proximal Tubule (AID 667).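 Note: cells exposed to compound for 16 hours at 37 °C before detection.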 The note with it: renal proximal tubule cells, primary cells freshly taken from rat, solvent-only wells 0%, staurosporine 100%; series mostly up to 91.7 µM. An outline of the steps:
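In qHTS format, rat primary proximal tubule cells seeded at 1000 per well are exposed to compounds for 16 hours at 37 °C. An increase in Caspase-Glo 3/7 luminescence indicates caspase activation.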

Assay [18] can be described thus: qHTS Assay for Identification of Small Molecule Inducers of Hypoxia Response (AID 2120; active = well fitted curve in the direction sought with a large enough effect in the signal ratio, with a control signal flat, not every such curve was filed as active; the % refers to the signal ratio; note: 0% is about no effect). The note with it: hypoxia response reporter cells, beta-lactamase ratio readout; series mostly up to 104 µM. The method, boiled down: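 HRE-bla ME-180, 2500 cells/well, 0.5% dialyzed FBS medium; cpd titration, 17 h 37 degrees C; CCF4 2.5 h RT; Ex 405, Em 460/530 ratio -> %Activity, AC50.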

Assay [19] in a line: qHTS assay for small molecule antagonists of retinoid X receptor alpha signaling (AID 588546).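 Note: cells stimulated with 9-cis-retinoic acid as agonist; % is set by controls: 0 for no effect and ±100 for the full control effect.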 As to conditions: HEK293T RXRa-UAS-bla, beta-lactamase ratio, antagonist mode; measured here: W530 green channel, cytotoxicity proxy. The method, boiled down:
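Beta-lactamase reporter inhibition, read as CCF4 fluorescence ratio (ex 405, em 460/530 nm) after 2 h at RT. HEK293T UAS-bla cells, 2500/well, were stimulated with 9-cis-RA at 500 or 100 nM final alongside test compound for 18 h at 37 C.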

In assay [20] the target is Peroxisome proliferator-activated receptor alpha (Homo sapiens) (UniProt Q07869). Briefly: qHTS assay for small molecule agonists of the peroxisome proliferator-activated receptor alpha (PPARalpha) signaling pathway (AID 651778). Note: % of control where 0% means no effect. The note with it: PathHunter PPARalpha complementation, chemiluminescence, 6 h; max response: stronger effect = higher value. The method, boiled down: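 Cells plated at 2,000/well and held overnight at 37 C, 5% CO2, then compound added by pin tool for 6 hr; after PathHunter detection reagent and 60 min at room temperature, chemiluminescence from enzyme complementation was read.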
Peroxisome proliferator-activated receptor alpha (Homo sapiens), sequence (Q07869 whole entry, looked up): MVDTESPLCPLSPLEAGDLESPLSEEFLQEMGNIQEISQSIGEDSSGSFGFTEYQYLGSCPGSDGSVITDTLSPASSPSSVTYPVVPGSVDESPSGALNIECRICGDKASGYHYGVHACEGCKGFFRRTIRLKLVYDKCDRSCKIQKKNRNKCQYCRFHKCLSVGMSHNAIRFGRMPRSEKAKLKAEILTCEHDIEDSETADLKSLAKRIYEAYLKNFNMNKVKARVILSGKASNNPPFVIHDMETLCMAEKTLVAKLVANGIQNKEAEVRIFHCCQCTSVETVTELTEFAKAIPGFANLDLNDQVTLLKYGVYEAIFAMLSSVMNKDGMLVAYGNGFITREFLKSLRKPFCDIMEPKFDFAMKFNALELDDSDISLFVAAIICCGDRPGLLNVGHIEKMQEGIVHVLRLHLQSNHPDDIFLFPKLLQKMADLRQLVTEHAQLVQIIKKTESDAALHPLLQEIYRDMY

Structures are written as SMILES. Where “and” joins values, the source holds several entries; their conditions need not be identical. Equal values may be shown once. Results filed as inconclusive are left out. Calls of active or inactive are those of the source. Unless noted, calls come from the whole dose curve; as a rule, active = well fitted curve in the direction sought with a large enough effect; inconclusive = small, poorly fitted or top-dose-only effect, or another doubt; inactive = no such curve, though single readings can be large; an effect the other way counts as inactive or inconclusive.

Take `COC(=O)c1ccc(C)cc1`: the Potency in assay [1], in assay [2], in assay [3], in assay [4], in assay [5] and in [6] was > 92 µM (inactive) throughout. The Potency result in [7], in [8] and in [9] was “inactive” in each case. In assay [10], the activity change, negative = cytotoxicity was -2.78% (inactive). For the same compound, the compound was classed as inactive in assay [11], in [12], in [13], in [14], in [15] and in [16]. The compound was called inactive in assay [17] and in [18]. In addition, the max response in assay [19] was -12.4% and -3.35%; in [20] it was 0.456% (inactive) and 0.65% (inactive).
With `C=CCOC(=O)c1ccccc1C(=O)OCC=C`, the Potency in [1], in assay [2], in [3], in assay [4], in assay [5] and in [6] was > 92 µM (inactive) in each case. In addition, the Potency entry in assay [7], in assay [8] and in assay [9] was “inactive” throughout. Moreover, the activity change, negative = cytotoxicity in [10] is -9.3% (inactive). In addition, the call in assay [11], in assay [12], in assay [13], in [14], in assay [15] and in assay [16] was inactive. The compound was called inactive in assay [17] and in assay [18]. Besides, the max response was -4.9% and -9.66% in [19]; 16.2% (inactive) and -0.609% (inactive) in [20].
With `CCCN(CCC)C(=O)SCC`, the Potency in [1], in assay [2], in assay [3], in [4], in assay [5] and in assay [6] was > 92 µM (inactive) in each case. Also, the Potency entry in assay [7], in [8] and in [9] was “inactive” in each case. In assay [10], the activity change, negative = cytotoxicity was 5.65% (inactive). In addition, the compound was classed as inactive in assay [11], in [12], in [13], in [14], in [15] and in assay [16]. The compound was called inactive in assay [17] and in [18]. Also, the max response in assay [19] was -11.5% and -6.21%; in assay [20], -2.51% (inactive) and -1.87% (inactive).
For `Nc1ccc(S(=O)(=O)O)cc1`, the Potency in assay [1], in assay [2], in assay [3], in [4], in [5] and in [6] was > 92 µM (inactive) throughout. Moreover, the Potency entry in [7], in assay [8] and in assay [9] was “inactive” in each case. Further, in [10], the activity change, negative = cytotoxicity was 9.75% (inactive). The compound was classed as inactive in [11], in assay [12], in assay [13], in assay [14], in [15] and in assay [16]. Also, the result in assay [17] and in [18] was inactive. The max response in [19] was -0.278%; in assay [20] it was -1.01% (inactive) and -2.98% (inactive).
Consider `CCO[Si](CCCN)(OCC)OCC`, for which the Potency in assay [1], in assay [2], in assay [3], in assay [4], in [5] and in [6] was > 92 µM (inactive) throughout. Also, the Potency result in assay [7], in [8] and in assay [9] was “inactive” each time. Further, the activity change, negative = cytotoxicity in assay [10] was -8.88% (inactive). Also, the result in assay [11], in assay [12], in [13], in assay [14], in assay [15] and in assay [16] was inactive. For the same compound, the result in assay [17] and in [18] was inactive. Also, the max response in assay [19] was -0.81% and -5.53%; in [20], -1.45% (inactive) and -1.48% (inactive).

(Values after PubChem BioAssay (NCATS).)
